Reference: PubChem BioAssay (NCI)
The panel holds about 83,000 compounds, 20% with a hit somewhere; the sample as a whole holds those more often.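 Note: values are percent growth. 100 is the growth of untreated cells, values between 100 and 0 indicate rising inhibition; between -100 and 0 indicates cell death.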 A number with no mark means an inactive call. Activity calls are given as the source filed them. Rule for the calls: active = growth percent below 10; inactive = the rest.

Assays:
Assay in all cases: NCI-60 one-dose screen, 48 h (100 = growth as untreated, 0 = no growth, -100 = all killed)
Conditions in all cases: 10 µM unless noted
NCI-H23 lung = tested on: NCI-H23 lung
NCI-H226 lung = tested on: NCI-H226 lung
NCI-H322M lung = tested on: NCI-H322M lung
HOP-62 NSCLC = tested on: HOP-62 NSCLC
NCI-H460 lung = tested on: NCI-H460 lung
HOP-92 NSCLC = tested on: HOP-92 NSCLC
NCI-H522 lung = tested on: NCI-H522 lung
A549/ATCC NSCLC = tested on: A549/ATCC NSCLC
786-0 renal = tested on: 786-0 renal
COLO 205 colon = tested on: COLO 205 colon
DU-145 prostate = tested on: DU-145 prostate
K-562 leukemia = tested on: K-562 leukemia
MALME-3M melanoma = tested on: MALME-3M melanoma
MDA-MB-231 breast = tested on: MDA-MB-231 breast
RXF 393 renal = tested on: RXF 393 renal
SF-268 CNS = tested on: SF-268 CNS
SF-295 CNS = tested on: SF-295 CNS
SF-539 CNS = tested on: SF-539 CNS
UACC-257 melanoma = tested on: UACC-257 melanoma
M14 melanoma = tested on: M14 melanoma

Compound | growth (NCI-H23 lung) | growth (NCI-H226 lung) | growth (NCI-H322M lung) | growth (HOP-62 NSCLC) | growth (NCI-H460 lung) | growth (HOP-92 NSCLC) | growth (NCI-H522 lung) | growth (A549/ATCC NSCLC) | growth (786-0 renal) | growth (COLO 205 colon) | growth (DU-145 prostate) | growth (K-562 leukemia) | growth (MALME-3M melanoma) | growth (MDA-MB-231 breast) | growth (RXF 393 renal) | growth (SF-268 CNS) | growth (SF-295 CNS) | growth (SF-539 CNS) | growth (UACC-257 melanoma) | growth (M14 melanoma)
COC(=O)c1nc(-c2ccccc2)oc1S(=O)(=O)N(C)CCO | 90.9% | 90.8% | 94.6% | 103% | 105% | 41.7% | 32.7% | 91.2% | 57.9% | 48% | 65.4% | 22.2% | 69.6% | 78.3% | 64.8% | 92.3% | 104% | 68.7% | 63.8% | 41.1%
Cn1cc(-c2nc3c(F)cc4[nH]ncc4c3c3c2CCCC3)c(C(F)F)n1 | 66.9% | 62.2% | 66.2% | 57.3% | 62.3% | 8.14% (active) | 26.9% | 58.1% | 63.9% | 89.4% | 78.7% | 26% | 77.1% | 60.2% | 55% | 61.7% | 64.7% | 62.3% | 90.5% | 53.4%
O=C1C(N2CCOCC2)=C(I)C(=O)c2ncccc21 | 58.1% | 84.8% | 99.1% | 55.8% | 58.8% | 123% | 36.5% | 85.8% | 90% | 102% | 84.8% | 4.52% (active) | 87.3% | 87.1% | 72.6% | 71.5% | 97.3% | 82.7% | 85% | 87.1%
CC1(C)C(N)=Nc2cc(OCCCCN3Cc4ccccc4C3)c(OCC3CC3)cc21 | 80.3% | 79.6% | 79.9% | 85.6% | 75.2% | 103% | 64.2% | 79.5% | 64.8% | -62.7% (active) | 88.8% | 97.3% | 2.01% (active) | 59.2% | 65.8% | 74.7% | 84.8% | 80.8% | 1.07% (active) | -53.1% (active)
COC(=O)/C=C1/SC(=Nc2ccc([N+](=O)[O-])cc2)N(CCc2c[nH]c3ccccc23)C1=O | 72.7% | 98.7% | 98.4% | 96.7% | 92.2% | 73.2% | 53.6% | 90.8% | 68% | 84.6% | 66.8% | 25.8% | 86.5% | 72.1% | 70.4% | 75.7% | 84.2% | 79.6% | 71.6% | 52%
CC(=O)c1c(C)nc(SCC(=O)Nc2ccc(Cl)cc2)n1-c1ccc(Cl)cc1 | 96.5% | 96% | 94.9% | 99% | 86.7% | 110% | 72.3% | 86.7% | 102% | 109% | 106% | 83% | 90.8% | 82% | 67.3% | 92.5% | 91.3% | 95.8% | 94.5% | 98.4%
CC/C(=C(/c1ccc(O)cc1)c1ccc(OCCN2CCCCCC2)cc1)c1ccc(Cl)cc1 | 80.4% | 89.2% | 84.1% | 98.8% | 46% | 69.5% | 90.2% | 70.6% | 18.4% | 4.48% (active) | 82.9% | -21.5% (active) | 47.5% | 88.4% | 63.7% | 63.4% | 87.8% | 78.2% | 87.3% | 17%
COc1ccc(Nc2nn3c(SCC(=O)c4ccc(C)cc4)nnc3s2)cc1 | 91.1% | 84.8% | 86.2% | 90.8% | 97.9% | 83.4% | 80.6% | 96.6% | 93.5% | 91.8% | 101% | 83.5% | 98.7% | 91.7% | 97.1% | 100% | 100% | 107% | 108% | 99.2%
S=c1nc(CS)[nH]c2ccccc12 | 89.5% | 87.4% | 95.6% | 89.6% | 100% | 96.8% | 95.6% | 96.6% | 103% | 112% | 108% | 104% | 86.6% | 82.8% | 109% | 92.4% | 94.6% | 94.7% | 95.9% | 98.2%
CCOC(=O)C1=C(C)NC(=O)NC1c1c(Cl)n(-c2ccccc2)c2ccccc12 (stereo not given) | 74.7% | 86.5% | 80.5% | 86.7% | 96.1% | 59.5% | 66% | 88.2% | 83.1% | 107% | 85.7% | 43.4% | 86.2% | 81.5% | 55.6% | 86.7% | 85.5% | 87.9% | 88.3% | 86.5%
CCCCCO/N=C\c1c2c(O)c3c(O)c(C)c4c(c3c1O)C(=O)C(C)(O/C=C\C(OC)C(C)C(OC(C)=O)C(C)C(O)C(C)C(O)C(C)/C=C\C=C(\C)C(=O)N2)O4 (stereo not given) | 19.7% | 26.9% | 53.2% | 34.7% | 5.62% (active) | -5.96% (active) | 6.3% (active) | 20.9% | 31.6% | 2.86% (active) | 36% | 17.6% | 41.2% | 31.4% | 36.6% | 31.2% | 7.23% (active) | 37.3% | 8.59% (active) | 28.2%
O=C1Nc2ccccc2/C1=C/c1cccn1CCCCCn1c2ccccc2c(=O)c2ccccc21 | 69.6% | 70% | 98.8% | 58.3% | 95.9% | 65.5% | 66.3% | 81.4% | 105% | 56.2% | 97.9% | 52.1% | 84.5% | 69.3% | 89.2% | 83.3% | 93.1% | 94.2% | 106% | 73.3%
O=S(=O)(O)c1ccc(N=Nc2ccc(N=Nc3cccc4ccccc34)c(S(=O)(=O)O)c2)cc1 | 91.5% | 90.1% | 102% | 107% | 98.9% | 83.4% | 103% | 109% | 107% | 100% | 109% | 104% | 107% | 80.3% | 119% | 106% | 106% | 102% | 107% | 99.5%
COC1=CC(=O)C(OC)=C(O)C1=O | 99.1% | 102% | 93.8% | 97.9% | 106% | 106% | 96.5% | 105% | 95.7% | 103% | 109% | 103% | 97.7% | 100% | 104% | 107% | 102% | 92.4% | 97.4% | 97.2%
